PubChem BioAssay
Potency and affinity values are given separately. Active and inactive are the calls of the source.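 The calls were made as follows: active = fitted dose curve reaches 40% lysis signal rise at or below the highest valid concentration tested for that sample; inconclusive = flat fit between 30% and 70%, or poor curve fit; inactive = signal falls, stays flat within 30%, or no crossing.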

Test: inducers of Cryptococcus neoformans cell lysis, dose response, AK release luminescence, cherry-picks (AID 687000);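 also: luminescent detection of adenylate kinase leaking from lysed yeast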
Details: C. neoformans lysis, adenylate kinase release luminescence, 4 h, 100% = twice the neutral-control signal; series mostly up to 15 µM

outcome, inactive:
O=C(Nc1cccc(F)c1)N[C@H]1CC[C@@H](CCNS(=O)(=O)c2cccc(Cl)c2)O[C@@H]1CO
CCC(=O)N1[C@@H]2Cn3c(cccc3=O)[C@H]1[C@@H](C(=O)NCc1ccccc1)[C@@H]2CO
Cc1ccc(S(=O)(=O)N[C@@H]2CCCN(Cc3cccc(OCCO)c3)C2)cc1
C[C@H](CO)N1C[C@H](C)[C@@H](CN(C)C(=O)c2cccc(F)c2)Oc2cc(-c3cncnc3)ccc2S1(=O)=O
COc1ccc(NC(=O)N(C)C[C@H]2OCCCC[C@@H](C)Oc3ccc(N(C)C)cc3C(=O)N([C@H](C)CO)C[C@H]2C)cc1
COc1ccc(NC(=O)N(C)C[C@@H]2OCCCC[C@H](C)Oc3ccc(NC(=O)Nc4ccc5c(c4)OCO5)cc3C(=O)N([C@H](C)CO)C[C@@H]2C)cc1
CNC[C@@H]1Oc2cc(Br)ccc2S(=O)(=O)N([C@H](C)CO)C[C@H]1C
O=C(C[C@H]1CC[C@@H]2[C@H](COC[C@@H](O)CN2Cc2cccc(C(F)(F)F)c2)O1)NCc1ccc(Cl)cc1
C[C@@H]1CN([C@H](C)CO)C(=O)c2cc(-c3ccc(F)cc3)cnc2O[C@H]1CN(C)CC1CCCCC1
CC(C)NC(=O)Nc1ccc2c(c1)C(=O)N([C@@H](C)CO)C[C@@H](C)[C@@H](CN(C)C(=O)c1ccncc1)OCCCC[C@@H](C)O2
CCCN(C)C[C@H]1OCCCC[C@@H](C)Oc2ccc(NC(=O)NC(C)C)cc2C(=O)N([C@@H](C)CO)C[C@H]1C
CO[C@@H]1CN(C)C(=O)c2cc(NC(=O)C3CC3)ccc2OC[C@H](C)N(C(=O)c2ccncc2)C[C@H]1C
Cc1cccc(C)c1NC(=O)CN1CCN(C(=O)CNC(=O)c2ccc(N3CCCC3=O)cc2)CC1
C[C@@H]1CCCCO[C@H](CN(C)C(=O)c2ccncc2)[C@H](C)CN([C@H](C)CO)C(=O)c2cc(NC(=O)CCC(F)(F)F)ccc2O1
O=C(C[C@H]1C=C[C@H](NC(=O)C2CCC2)[C@@H](CO)O1)NC1CCC1
CNC(=O)C[C@H]1CC[C@H]2[C@@H](COc3ccc(NC(=O)Nc4ccccc4)cc3C(=O)N2C)O1
C=CCNC(=O)CN(c1ccc(F)cc1)S(=O)(=O)c1ccc(OC)cc1
O=C(Nc1ccc(F)cc1)N1C[C@@H]2[C@H](c3ccccc31)[C@H](CO)N2Cc1cocn1
Cc1ccccc1S(=O)(=O)N[C@H]1CC[C@H](CCNS(=O)(=O)c2cccc(F)c2)O[C@H]1CO
C[C@@H]1CN([C@@H](C)CO)C(=O)CCCn2cc(nn2)CO[C@@H]1CN(C)C(=O)CCCN(C)C
Cc1cccc(C)c1NC(=O)CNC(=O)C1CCCC1
COc1ccccc1-c1ccc([C@H]2[C@@H](C#N)N(C(=O)C3CC3)[C@@H]2CO)cc1
CNC[C@@H]1Oc2c(NS(=O)(=O)c3cccs3)cccc2C(=O)N([C@@H](C)CO)C[C@H]1C
C[C@@H]1CCCCO[C@@H](CN(C)Cc2ccncc2)[C@@H](C)CN([C@@H](C)CO)C(=O)c2cc(NC(=O)c3ccncc3)ccc2O1
CC(Sc1ncnc2c1cnn2-c1ccccc1)C(=O)Nc1ccc(N2CCOCC2)cc1 (centres undefined)
C[C@@H]1CN([C@@H](C)CO)C(=O)c2cc(NS(=O)(=O)c3ccc(F)cc3)ccc2O[C@@H](C)CCCCO[C@@H]1CN(C)Cc1ccc2c(c1)OCO2
C[C@@H](O)C#Cc1ccc([C@@H]2[C@H]3CN(CC4CC4)CCCCN3[C@H]2CO)cc1
CCS(=O)(=O)NCC[C@@H]1CC[C@@H](NS(=O)(=O)c2cccc(F)c2)[C@@H](CO)O1
CCCNC(=O)N1[C@@H](CO)[C@@H](c2ccc(-c3ccccc3)cc2)[C@@H]1CNC(C)=O
C/C=C/c1ccc([C@H]2[C@@H](C#N)N(S(=O)(=O)c3cccc(F)c3)[C@H]2CO)cc1
COc1ccccc1C#Cc1ccc2c(c1)O[C@@H](CN(C)C(C)=O)[C@@H](C)CN([C@H](C)CO)S2(=O)=O
C[C@@H]1CN([C@@H](C)CO)C(=O)c2cc(/C=C/c3ccccc3)cnc2O[C@@H]1CN(C)S(C)(=O)=O
Cc1cc(C)c(NC(=O)C2CCCCN2C)c(C)c1 (centres undefined)
CO[C@H]1CN(C)C(=O)c2cc(NS(=O)(=O)c3ccc(C)cc3)ccc2OC[C@@H](C)N(C(=O)NC(C)C)C[C@@H]1C
COc1ccc(CNC(=O)C[C@H]2CC[C@H]3[C@@H](COc4ccc(NC(=O)C5CC5)cc4C(=O)N3C)O2)cc1
O=C(Cc1cccs1)N1CCN(c2ccccc2)CC1
Cc1noc(C)c1S(=O)(=O)Nc1ccc2c(c1)CC(=O)N([C@@H](C)CO)C[C@@H](C)[C@@H](CN(C)S(=O)(=O)c1cccs1)O2
C[C@@H]1CN([C@@H](C)CO)C(=O)c2cc(NC(=O)C3CCCCC3)ccc2O[C@@H](C)CCCCO[C@@H]1CN(C)C(=O)NC1CCCCC1
O=C(C[C@H]1CC[C@H]2[C@@H](COC[C@H](O)CN2Cc2cccc(Cl)c2)O1)Nc1nccs1
